Sampled rows, rich in hits. Any-hit rate of the full collection: about 5.3%.
Lassa entry inh: qHTS for Inhibitors of binding or entry into cells for Lassa Virus. Potency, µM (highest dose often 37.9 µM), without a hit: at the highest dose activity change, negative = inhibition, usual class: inhibitors. Lassa virus pseudotype entry inhibition, cell reporter. 1.2% of 300,000 active; calls by dose curve; tested in HEK293 cells; note: nearly all actives have a fitted effect of over 50% in size
VACV mCherry inh: qHTS for Stage-Specific Inhibitors of Vaccinia Orthopoxvirus: mCherry Reporter Primary qHTS. 0.63% of 310,000 active. Vaccinia virus mCherry reporter infection, fluorescence. Potency, µM (highest dose often 36.5 µM), for the others: top-dose activity change, negative = inhibition, hits mostly inhibitors. AID 720579, 2013; calls by dose curve; tested in A549 cells; note: nearly all actives have a fitted effect of over 35% in size
Vaccinia Venus: qHTS for Stage-Specific Inhibitors of Vaccinia Orthopoxvirus: Venus Reporter Primary qHTS. Potency, µM (doses to about 36.5 µM), without a hit: at the top dose activity change, negative = inhibition, usual class: inhibitors. Vaccinia virus Venus reporter expression, fluorescence. 0.46% of 330,000 active; calls by dose curve; tested in A549 cells; note: nearly all actives have a fitted effect of over 30% in size
FMDV antiviral: High Throughput Screening for Foot and Mouth Disease Virus Antivirals | FMDV antiviral cell-based qHTS | Potency, µM (top dose mostly 57.9 µM), inactives show at the highest dose activity change, negative = inhibition, most hits filed as inhibitors | 1.2% of 410,000 active | AID 1159524, 2015; calls by dose curve; tested in HEK293T cells; note: read-out not given here; nearly all actives have a fitted effect of over 45% in size
HCV inh: qHTS Assay for Inhibitors of Hepatitis C Virus (HCV). Potency, µM (titrated, usually from 41.8 µM), for the others: at the highest dose activity change, negative = inhibition, usual class: inhibitors. AID 651820, 2012. Huh7.5.1 HCVcc-Cre infection, luciferase reporter, 44 h. 3.4% of 340,000 active; active = well fitted inhibition curve with a large enough effect; inconclusive = small, poorly fitted or top-dose-only effect, or another doubt; inactive = no such curve, though single readings can be large or run the other way
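Compounds are dispensed onto cells plated 4 h earlier at 1,000 per well, with HCVcc-Cre virus (about 0.5 moi) added next. Following 44 h of culture, luminescent signal is measured for 15 sec after 15 min with substrate at room temperature.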
Marburg entry inh: qHTS for inhibitors of binding or entry into cells for Marburg Virus; AID 540276, 2011; Potency, µM (doses to about 37.8 µM), inactives show top-dose activity change, negative = inhibition, actives largely listed as inhibitors; Marburg virus pseudotyped entry inhibition, cell reporter; 1.8% of 300,000 active; calls by dose curve; tested in HEK293 cells
* marks the source's active call; other numbers are inactive results; i = inactive; u = inconclusive; x = no result given; ! = repeats disagree; [ ] = dose if it differs, or a comment. % is set by controls: 0 for no effect and ±100 for the full control effect; potency is the fitted concentration of half-maximal effect.

SMILES	Lassa entry inh	VACV mCherry inh	Vaccinia Venus	FMDV antiviral	HCV inh	Marburg entry inh
O=C(c1cccc([N+](=O)[O-])c1)N1CCc2ccccc21	x	x	x	16%	-8%	x
O=C(COc1ccc(Cl)cc1)Nc1ncc([N+](=O)[O-])s1	u	11µM*	10µM*	-46%	u	u
O=C(c1nc2ncccn2n1)N1CCOc2ccc(C(O)C(c3ccccc3)c3ccccc3)cc2C1 (stereo not given)	x	-1%	-2%	-5%	x	x
Cc1cc(/C=C2\C=Cc3ccccc32)cc(C)c1N	x	17%	-21%	x	x	x
CCCCCCCCCCCCCCCC(=O)O[C@H](CC(=O)O)C[N+](C)(C)C	x	x	x	-19%	x	-27%
COc1ccccc1Nc1nc(-c2sc(NC(=O)C(C)(C)C)nc2C)cs1	x	u	-29%	-17%	2.5µM*	x
CCOC(=O)C1(C(N)=O)OC1(c1ccc(Cl)cc1)c1ccccc1Cl (stereo not given)	-28%[46.1 µM]	-2%	-2%	12%	7%	-29%[46.1 µM]
O=C(CSc1nc2ccccc2[nH]1)Nc1ccccc1N1CCOCC1	-19%	i	-21%	u	-23%	8.9µM*
O=C(COc1ccccc1)NNc1nc2c(F)cc(F)cc2s1	x	x	x	4%	8%	x
CC(C)COc1ccc(C(=O)Nc2scc(-c3ccc(Cl)cc3Cl)c2C(N)=O)cc1	-5%	-10%	3%	u	13µM*	u
NNC(=O)Cn1c(COc2ccc(Cl)cc2)nc2ccccc21	-4%	-20%	-10%	19%	11µM*	1%
COc1ccc(OC)c(CC(=O)O)c1	8%	x	x	7%	12%	2%
Cc1ccc(C(NC(=O)C(C)C)c2cc([N+](=O)[O-])c3cccnc3c2O)cc1 (stereo not given)	-4%	-30%	u	-10%	13µM*	u
CCn1c(-c2ccccc2F)nc2cc(NC(C)=O)cc(C(=O)N(C)Cc3cn(C)nc3C)c21	x	2%	-7%	-10%	x	x
CC(C)(CC(=O)O)CC(=O)N1CCN(c2nc3ccc(Cl)cc3s2)CC1	x	x	x	3%	9%	x
CC(OC(=O)c1ccc(S(C)(=O)=O)c([N+](=O)[O-])c1)C(=O)NC1C2CC3CC(C2)CC1C3 (stereo not given)	x	x	x	32µM*	x	x
O=C(CN1CCCCC1)NC(=O)NC1CCCC1	1%	4%	-2%	5%	12%	u
COc1cc(CNCc2c(C(=O)O)c(C)n(Cc3cccc(Cl)c3)c2C)cc(OC)c1OC	-9%[46.1 µM]	-9%	-6%	14%	x	-19%[46.1 µM]
Cc1cccc(-n2c(C)nc3c(cnn3-c3ccc(F)cc3)c2=O)c1	-6%	u	u	-25%	6.3µM*	u
Cc1cccc(C(=O)Nc2ccc3oc(-c4ccncc4)nc3c2)c1	u	-12%[7.34 µM]	-8%[7.34 µM]	u	x	-13%[46.1 µM]
CCC[C@]12CCN3C(=O)N[C@@H](c4ccccc4)[C@](C(=O)OCC)(C1)[C@H]32	x	x	x	x	x	9%[14.2 µM]
O=C(c1ccc([N+](=O)[O-])s1)N1CCCc2ccccc21	u	10µM*	u	-18%	u	u
O=C1C(Cl)=C(NCc2cccnc2)C(=O)c2ccccc21	u	u	28µM*	u	13µM*	u
O=C(C1CCC1)N1CCCc2cc(S(=O)(=O)N3CCN(c4ccccc4)CC3)ccc21	11µM*	-5%	-18%	u	u	x
COc1ccc2c(c1)c(CCN1CCOCC1)c(C)n2C(=O)c1cccc(Cl)c1Cl	23µM*	x	x	x	x	u
SMILES	Lassa entry inh	VACV mCherry inh	Vaccinia Venus	FMDV antiviral	HCV inh	Marburg entry inh
O=c1c(-c2cc(F)cc(F)c2)nc2cnc(N3CCOCC3)nc2n1C1CC1	x	x	x	-9%	x	x
O=C(Nc1ccc(CN2CCOCC2)cc1)c1ccc(-c2cc(Cl)ccc2Cl)o1	-30%	u	u	28µM*	u	u
COc1ccc(CNC(=O)c2cccc3c(-c4cccc(C(N)=O)c4)coc23)cc1OC	x	-4%	-30%	7.9µM*	x	x
COc1ccc(NC(=O)c2nc(S(=O)(=O)Cc3cccc(C)c3)ncc2Cl)c(OC)c1	x	x	x	3.2µM*	u	x
Cc1oc(-c2cccc3ccccc23)nc1CN1CCN(c2ncnc3ccccc23)CC1	u	-36%	-29%	16µM*	10µM*	u
CC(C)(C)c1ccc(C(=O)NCc2ccc(Cl)cc2)cc1	-18%	-12%	u	x	1%	0%

Source: PubChem BioAssay (National Center for Advancing Translational Sciences (NCATS))
